Screening results deposited in PubChem BioAssay by National Center for Advancing Translational Sciences (NCATS).
MCF10A rereplic: A quantitative high throughput screen for small molecules that induce DNA re-replication in MCF 10a normal breast cells. MCF 10A DNA re-replication, Hoechst nuclear intensity, 48 h. Potency, µM (titrated, usually from 46.1 µM), for the others: at the top dose activity, positive = re-replication, most hits filed as activators. actives 2.9% (n = 350,000). AID 624296, 2012; note: % of control where 0% means no effect; nearly all actives have a fitted effect of over 50% in size
SW480 rereplic: A quantitative high throughput screen for small molecules that induce DNA re-replication in SW480 colon adenocarcinoma cells; AID 624297, 2012; actives 1.8% (n = 340,000); Potency, µM (highest dose often 46.1 µM), inactives show at the top dose re-replication activation, hits mostly activators; SW480 DNA re-replication, Hoechst DNA content imaging, 48 h; note: % of control where 0% means no effect; nearly all actives have a fitted effect of over 55% in size
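DNA re-replication was detected as more nuclei of elevated Hoechst intensity after 48 hr exposure to compound (23 nL pinned per well of 250 cells).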
Gal4-VP16 FLuc: VP16 counterscreen qHTS for inhibitors of ROR gamma transcriptional activity; Potency, µM (titrated, usually from 53.6 µM), for the others: top-dose activity, negative = inhibition, most hits filed as inhibitors; actives 3.5% (n = 310,000); Drosophila S2 Gal4-VP16 UAS-luciferase, luminescence, 20 h;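 note: Gal4-VP16 expression switched on by copper sulfate through the metallothionein promoter; % is set by controls: 0 for no effect and ±100 for the full control effect; nearly all actives have a fitted effect of over 50% in size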
RORg inh: qHTS for inhibitors of ROR gamma transcriptional activity. Drosophila S2 Gal4-RORgamma UAS-luciferase reporter, 20 h. actives 5.4% (n = 310,000). Potency, µM (doses to about 53.6 µM), for the others: top-dose activity change, negative = inhibition, hits mostly inhibitors. Nuclear receptor ROR-gamma (Mus musculus), P51450; note: % is set by controls: 0 for no effect and ±100 for the full control effect; nearly all actives have a fitted effect of over 60% in size
Target sequence (P51450 whole entry, looked up, the tested form may be a part): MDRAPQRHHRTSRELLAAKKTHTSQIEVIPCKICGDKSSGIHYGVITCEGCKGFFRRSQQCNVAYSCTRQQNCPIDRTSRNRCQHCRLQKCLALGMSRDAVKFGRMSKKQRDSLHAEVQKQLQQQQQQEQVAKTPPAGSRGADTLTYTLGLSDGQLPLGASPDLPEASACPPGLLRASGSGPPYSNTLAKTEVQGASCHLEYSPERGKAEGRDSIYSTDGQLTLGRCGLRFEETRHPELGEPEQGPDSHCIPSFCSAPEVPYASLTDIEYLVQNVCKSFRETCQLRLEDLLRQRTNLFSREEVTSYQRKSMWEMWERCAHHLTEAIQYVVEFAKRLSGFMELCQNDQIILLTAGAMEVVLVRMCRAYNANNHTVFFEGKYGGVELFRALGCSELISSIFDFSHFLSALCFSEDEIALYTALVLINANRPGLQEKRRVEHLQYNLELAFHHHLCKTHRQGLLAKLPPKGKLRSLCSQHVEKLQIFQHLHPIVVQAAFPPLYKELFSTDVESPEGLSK
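Compounds are pin-transferred onto Drosophila Schneider cells expressing a copper-inducible Gal4–ROR gamma transactivation domain fusion. After 1 hr, copper sulfate is added to 700 uM final; luciferase is read 20 hr later.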
ELG1 DNA repair: qHTS screen for small molecules that inhibit ELG1-dependent DNA repair in human embryonic kidney (HEK293T) cells expressing luciferase-tagged ELG1 | HEK293T ELG1-luciferase reporter, luminescence, 16 h; DNA damage induced by 5-fluorouridine | Potency, µM (titrated, usually from 46.1 µM), inactives show top-dose activity change, negative = inhibition, hits mostly inhibitors | actives 2.3% (n = 330,000) | AID 504467, 2011; note: % is set by controls: 0 for no effect and ±100 for the full control effect; nearly all actives have a fitted effect of over 55% in size
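Cells (2,000 per well) received 5-fluorouridine plus test compound or DMSO and were incubated 16 hr at 37 °C, 5% CO2. Luciferase activity was read by luminescence 30 min after ONE-Glo addition; signal suppression marked inhibition of damage-induced ELG1 function.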
The depositor's hits bear a star; ? = inconclusive; . = no result shown; [ ] = remark or other dose. This is a sample that favours compounds with a hit; in the whole collection about 10% have one here. Calls come from the whole dose curve; as a rule, active = well fitted curve in the direction sought with a large enough effect; inconclusive = small, poorly fitted or top-dose-only effect, or another doubt; inactive = no such curve, though single readings can be large; an effect the other way counts as inactive or inconclusive. Potency is the fitted concentration of half-maximal effect.

SMILES | MCF10A rereplic | SW480 rereplic | Gal4-VP16 FLuc | RORg inh | ELG1 DNA repair
COc1cc(OC)cc(-c2c(-c3cccs3)c3cc(-c4ccc(CN5CCOCC5)cc4)ccc3n2C)c1 | ? | 7% | . | . | -28%
COc1ccc(-c2nc(-c3ccccn3)no2)cc1 | -3% | 3% | 0.32µM* | 0.56µM* | ?
CC1=C(C)Cc2c(OC(=O)c3ccccc3)ccc(OC(=O)c3ccccc3)c2C1 | . | . | -3% | -2% | 15%
Cc1ccc(NC(=O)CSCC(=O)OC(C)C(=O)Nc2ccc(S(N)(=O)=O)cc2)c(C)c1 (stereo unspecified) | -6% | -1% | . | . | 8%
O=C(/C=C/c1ccccc1)NC(=S)Nc1cccnc1 | -8% | -5% | -6% | 7.1µM* | -2%
COc1ccc(C(C)(C)C)cc1NC(=O)c1ccoc1C | 10% | 5% | ? | 2.2µM* | 3%
CC1CC(C)CN(S(=O)(=O)c2ccc(NC(=O)C3CSC4(C)CCC(=O)N34)cc2)C1 (stereo unspecified) | 15% | 2% | . | . | -21%
COc1ccc(S(=O)(=O)N2CCC(C(=O)Nc3ccc(S(=O)(=O)N4CCCC4)cc3)CC2)cc1OC | -1% | -475% | . | . | -24%
O=C(C1=C[C@H](c2csc3ccccc23)C[C@H](OCc2ccc(CO)cc2)O1)N1CCN(Cc2ccccc2)CC1 | ? | -11% | -4% | 29% | ?
CCOc1ccccc1C(=O)Nc1ccccc1O | 0% | -12% | -2% | 11% | ?
O=C1CCCC(=NCc2ccco2)C1 | 1% | -5% | 5% | -3% | 5%
C/C=C\C1=C(CO)C(=O)[C@@H]2OC2C1=O (stereo partly specified) | . | . | -25%[10 µM] | ? | .
O=C(COc1ccccc1)Nc1ccc(-c2ccc(N3CCOCC3)nn2)cc1 | 17% | -7% | . | . | 20%
O=C(C1CCCN1S(=O)(=O)c1ccc(Cl)cc1)N1CCN(c2ccccc2)CC1 (stereo unspecified) | 6% | 4% | . | . | -13%
Cc1nc(C)c(-c2csc(NCc3ccco3)n2)s1 | 4% | 8% | -26% | 12% | ?
CCOC(=O)c1ccc(OCC(=O)c2ccc(O)cc2O)cc1 | 20% | -7% | 1.1µM* | 0.25µM* | ?
COc1ccc(/C=C(\C#N)C(=O)C(C)(C)n2cncn2)cc1 | -17% | -4% | -2% | -7% | 0%
COc1ccc(NS(=O)(=O)c2cccc(C(=O)N/N=C/c3c(F)c(F)c(F)c(F)c3F)c2)cc1 | 18µM* | ? | . | . | .
CCn1c(C)nc2cc(C(=O)NNC(=S)Nc3ccccc3OC)ccc21 | -5% | -4% | -22% | 13µM* | ?
COc1ccc(/C=C/C(=O)N(C)c2ccccc2C(=O)O)cc1 | -6% | -5% | -5% | 11% | 13%
CC1=NN(Cc2c(C)nn(Cc3ccccc3)c2C)C(C)(C)C1 | 3% | -1% | 9% | 13µM* | ?
Cc1ccc(S(=O)(=O)N(C)C)cc1NC(=O)COC(=O)/C=C/c1ccc(F)cc1 | 0% | -4% | . | . | 6%
CCCCCCNC(=O)c1cc(S(=O)(=O)N2CCc3ccccc32)ccc1F | 3% | -8% | -4% | -32% | -8%
CN(CC(=O)Nc1cccc(F)c1)C(=O)CCCc1c[nH]c2ccccc12 | -6% | -3% | . | . | ?
COc1cccc(NC(=O)[C@@H]2CCC(=O)N2C2OC(=O)c3ccccc32)c1 (stereo partly specified) | -12% | 3% | 0% | 28% | -11%
SMILES | MCF10A rereplic | SW480 rereplic | Gal4-VP16 FLuc | RORg inh | ELG1 DNA repair
O=C(N/N=C/c1ccccn1)c1ccc(Br)cc1 | ? | ? | 3.2µM* | 6.3µM* | ?
COc1cccc(C(=O)NCC(=O)N/N=C/c2ccc3c(c2)OCO3)c1 | -1% | -4% | 6% | 0% | ?
O=S(=O)(c1ccc2ccccc2c1)N1CCN(C(=S)Nc2ccc(F)cc2)CC1 | 4% | . | 0% | -11% | 18µM*
Cc1nnc(SCC(=O)c2c(N)n(C)c(=O)n(C)c2=O)n1Cc1ccccc1 | 10% | -2% | 3% | -1%[10 µM] | ?
Cc1ccc(S(=O)(=O)NCCSc2ncccn2)cc1 | ? | -41% | 2% | -18% | 9%
COc1ccccc1-c1nnc2sc(-c3cc4ccccc4o3)nn12 | 2.9µM* | 2.6µM* | 4% | -36% | 13%
Cc1cccc(-n2ncc3c(NNC(=O)c4ccco4)ncnc32)c1 | 6% | ? | 7.9µM* | 7.1µM* | -4%
CN(C)c1ccc(C(=O)Nc2nnc(-c3ccc(Cl)cc3)o2)cc1 | ? | -1% | 0.5µM* | 0.5µM* | ?
COC(=O)c1cccc(N(CC(=O)NC2CCCC2)C(=O)CNC(=O)c2cccs2)c1 | -4% | -1% | 0% | -25% | -12%
CCC(=O)OCCNc1cc(Sc2nc3ccccc3s2)c2nonc2c1[N+](=O)[O-] | -9% | -11% | 4.5µM* | -37% | 9%
CCOC(=O)c1c(C)c(C(=O)Nc2ccc(N(C)C)cc2)c(C)n1CC | 6.5µM* | 10µM* | ? | ? | 0%
CCCCc1cc(=O)oc2cc(C)cc(OCC(=O)N3CCC(C(N)=O)CC3)c12 | -4% | -1% | 4% | -19% | -20%
Cc1sc(C(=O)Nc2ccc3ccccc3c2)cc1CC(=O)O | -3% | 1% | 2% | 8% | ?
CN(C)C(=O)COc1ccc(C(=O)/C=C/c2cccnc2)cc1 | ? | ? | ? | 18µM* | ?
COc1ccccc1NCCC(=O)OCC(=O)Nc1ccccc1F | 6% | 0% | . | . | ?
Cc1ccc(NC(=O)c2cc(-c3ccccc3)nn2-c2ccccc2)cc1 | 21µM* | 28% | ? | 8%[10 µM] | ?
COCc1cc(CNC(=O)C2CCC(=O)N(Cc3ccccc3F)C2)[nH]n1 (stereo unspecified) | 4% | -10% | 7% | -1% | 21%
Cc1cc(C)c(C(=O)CC(=O)c2ccccc2Cl)c(O)c1 | ? | 7% | 4.5µM* | 2.2µM* | -3%
COc1ccc(C(CCN2CCCC(C)C2)c2c(O)cc(OC)cc2OC)cc1 (stereo unspecified) | . | . | -9% | -2% | .
CC(=O)Nc1cccc(NC(=S)Nc2cccc3ccccc23)c1 | -28% | 0% | ? | 13µM* | ?
O=C(C[C@@H]1C/C=C\C[C@H](NC(=O)OCC2c3ccccc3-c3ccccc32)C(=O)OC[C@H]2CCCN2C1=O)N[C@@H](CO)Cc1ccccc1 | 3% | -9%[9.22 µM] | . | . | 15µM*
